Assay [1] addresses Insulin-like growth factor 1 receptor (Homo sapiens) (UniProt P08069). The conditions noted are these: at 10 µM.
Assay [2] addresses T1, Protein kinase C zeta type (Homo sapiens) (UniProt Q05513).
T1 sequence (whole entry): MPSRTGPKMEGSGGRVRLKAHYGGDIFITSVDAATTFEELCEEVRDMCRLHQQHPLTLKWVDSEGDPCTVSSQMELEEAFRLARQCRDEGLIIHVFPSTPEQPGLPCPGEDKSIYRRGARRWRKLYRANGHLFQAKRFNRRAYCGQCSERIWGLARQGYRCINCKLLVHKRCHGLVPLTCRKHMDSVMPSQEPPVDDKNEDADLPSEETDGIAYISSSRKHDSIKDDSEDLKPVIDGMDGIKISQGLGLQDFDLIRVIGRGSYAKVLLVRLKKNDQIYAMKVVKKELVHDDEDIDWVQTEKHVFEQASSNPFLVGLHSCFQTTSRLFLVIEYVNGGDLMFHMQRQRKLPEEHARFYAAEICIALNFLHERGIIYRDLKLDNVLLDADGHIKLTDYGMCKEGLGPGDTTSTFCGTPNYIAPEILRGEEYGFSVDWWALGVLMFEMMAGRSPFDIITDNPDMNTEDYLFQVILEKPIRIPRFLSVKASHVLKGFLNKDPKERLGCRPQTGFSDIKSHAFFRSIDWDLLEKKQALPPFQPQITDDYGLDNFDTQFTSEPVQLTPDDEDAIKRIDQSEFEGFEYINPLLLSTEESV
The conditions noted are these: at 10 µM.

In assay [3] the target is Protein kinase C eta type (Homo sapiens) (UniProt P24723). The conditions noted are these: at 1 µM.
Chain of Protein kinase C eta type (Homo sapiens) (P24723 whole entry): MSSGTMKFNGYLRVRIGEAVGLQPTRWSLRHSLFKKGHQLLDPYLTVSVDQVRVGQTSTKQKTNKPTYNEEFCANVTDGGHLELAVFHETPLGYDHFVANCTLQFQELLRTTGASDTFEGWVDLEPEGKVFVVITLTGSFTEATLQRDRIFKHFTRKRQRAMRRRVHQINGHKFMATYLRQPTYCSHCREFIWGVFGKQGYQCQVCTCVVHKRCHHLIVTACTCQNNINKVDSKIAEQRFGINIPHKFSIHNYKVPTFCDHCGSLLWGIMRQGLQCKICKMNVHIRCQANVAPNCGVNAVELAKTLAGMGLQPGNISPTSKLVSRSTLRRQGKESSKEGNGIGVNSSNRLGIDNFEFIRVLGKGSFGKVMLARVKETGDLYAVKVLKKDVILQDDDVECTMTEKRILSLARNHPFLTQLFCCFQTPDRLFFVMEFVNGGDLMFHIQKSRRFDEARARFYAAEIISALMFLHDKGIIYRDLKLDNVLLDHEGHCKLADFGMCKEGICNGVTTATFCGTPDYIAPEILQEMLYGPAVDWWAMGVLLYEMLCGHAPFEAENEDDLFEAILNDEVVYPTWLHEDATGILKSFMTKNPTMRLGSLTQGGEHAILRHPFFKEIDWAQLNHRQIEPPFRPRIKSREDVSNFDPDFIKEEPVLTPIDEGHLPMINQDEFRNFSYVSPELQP
Assay [4] has the same target. The conditions noted are these: at 10 µM.
The target in assay [5] is Protein kinase C theta type (Homo sapiens) (UniProt Q04759). Conditions: at 1 µM; call rule not given here.
Chain of Protein kinase C theta type (Homo sapiens) (Q04759 whole entry, looked up): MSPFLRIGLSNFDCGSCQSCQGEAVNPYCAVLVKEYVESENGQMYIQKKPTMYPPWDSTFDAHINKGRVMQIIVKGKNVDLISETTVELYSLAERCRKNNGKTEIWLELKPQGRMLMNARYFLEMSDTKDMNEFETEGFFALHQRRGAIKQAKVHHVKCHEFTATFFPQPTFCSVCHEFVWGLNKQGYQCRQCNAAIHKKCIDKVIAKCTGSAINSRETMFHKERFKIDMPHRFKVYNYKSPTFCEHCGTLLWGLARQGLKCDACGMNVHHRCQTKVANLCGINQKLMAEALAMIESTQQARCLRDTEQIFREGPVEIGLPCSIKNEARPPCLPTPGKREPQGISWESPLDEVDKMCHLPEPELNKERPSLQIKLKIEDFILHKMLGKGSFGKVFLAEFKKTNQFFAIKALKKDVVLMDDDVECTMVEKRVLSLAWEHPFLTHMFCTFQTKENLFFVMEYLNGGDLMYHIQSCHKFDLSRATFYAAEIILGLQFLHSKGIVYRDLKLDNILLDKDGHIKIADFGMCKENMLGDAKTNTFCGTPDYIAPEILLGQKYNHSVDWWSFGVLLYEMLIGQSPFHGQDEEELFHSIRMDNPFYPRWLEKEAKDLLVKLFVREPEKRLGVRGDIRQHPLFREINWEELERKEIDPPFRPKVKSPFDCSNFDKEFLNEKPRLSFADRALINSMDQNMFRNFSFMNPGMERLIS
Assay [6] shares this target. The conditions noted are these: at 10 µM.
Assay [7] addresses T2, Serine/threonine-protein kinase D1 (Homo sapiens) (UniProt Q15139).
T2 sequence (whole entry): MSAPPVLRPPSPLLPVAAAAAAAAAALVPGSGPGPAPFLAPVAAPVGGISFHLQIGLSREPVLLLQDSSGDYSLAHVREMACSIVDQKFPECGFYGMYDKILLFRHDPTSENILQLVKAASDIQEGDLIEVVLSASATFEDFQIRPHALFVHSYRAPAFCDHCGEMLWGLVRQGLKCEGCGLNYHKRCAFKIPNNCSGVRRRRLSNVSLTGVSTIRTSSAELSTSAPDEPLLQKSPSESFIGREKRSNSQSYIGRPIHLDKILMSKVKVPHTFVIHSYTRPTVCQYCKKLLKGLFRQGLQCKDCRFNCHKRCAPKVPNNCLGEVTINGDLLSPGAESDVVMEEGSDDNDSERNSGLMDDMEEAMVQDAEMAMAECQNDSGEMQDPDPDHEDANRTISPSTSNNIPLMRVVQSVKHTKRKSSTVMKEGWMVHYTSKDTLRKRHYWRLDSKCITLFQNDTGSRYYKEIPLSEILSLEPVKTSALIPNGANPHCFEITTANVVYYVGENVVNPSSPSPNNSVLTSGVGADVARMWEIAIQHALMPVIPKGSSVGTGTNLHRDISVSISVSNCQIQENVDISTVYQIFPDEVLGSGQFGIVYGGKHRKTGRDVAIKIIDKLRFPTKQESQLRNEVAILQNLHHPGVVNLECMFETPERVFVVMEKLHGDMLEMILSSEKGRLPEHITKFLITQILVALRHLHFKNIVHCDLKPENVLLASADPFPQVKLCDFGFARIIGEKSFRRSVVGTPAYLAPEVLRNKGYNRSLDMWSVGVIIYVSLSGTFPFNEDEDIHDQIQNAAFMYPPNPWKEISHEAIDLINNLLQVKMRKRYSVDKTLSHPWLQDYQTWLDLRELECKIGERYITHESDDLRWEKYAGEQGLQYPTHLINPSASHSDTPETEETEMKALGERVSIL
Conditions: at 1 µM.

Assay [8] has as its target T2, Serine/threonine-protein kinase D1 (Homo sapiens). The conditions noted are these: at 10 µM.
In assay [9] the target is T3, MAP kinase-activated protein kinase 5 (Homo sapiens) (UniProt Q8IW41).
T3 sequence (whole entry): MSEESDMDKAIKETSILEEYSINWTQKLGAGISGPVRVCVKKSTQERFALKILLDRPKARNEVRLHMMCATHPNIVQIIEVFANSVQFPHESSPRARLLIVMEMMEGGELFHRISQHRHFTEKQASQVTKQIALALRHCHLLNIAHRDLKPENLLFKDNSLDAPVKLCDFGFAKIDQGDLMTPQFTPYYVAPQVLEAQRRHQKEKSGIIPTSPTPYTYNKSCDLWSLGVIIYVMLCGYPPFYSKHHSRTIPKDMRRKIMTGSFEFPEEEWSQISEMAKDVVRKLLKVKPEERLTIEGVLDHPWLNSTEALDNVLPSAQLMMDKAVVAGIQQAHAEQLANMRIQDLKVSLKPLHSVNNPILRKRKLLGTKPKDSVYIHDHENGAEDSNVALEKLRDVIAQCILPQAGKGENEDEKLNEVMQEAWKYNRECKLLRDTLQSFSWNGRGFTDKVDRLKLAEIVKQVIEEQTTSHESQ
Conditions: at 1 µM.

Assay [10] concerns the target T3, MAP kinase-activated protein kinase 5 (Homo sapiens). The conditions noted are these: at 10 µM.
The target in assay [11] is T4, Protein kinase C iota type (Homo sapiens) (UniProt P41743).
T4 sequence (whole entry): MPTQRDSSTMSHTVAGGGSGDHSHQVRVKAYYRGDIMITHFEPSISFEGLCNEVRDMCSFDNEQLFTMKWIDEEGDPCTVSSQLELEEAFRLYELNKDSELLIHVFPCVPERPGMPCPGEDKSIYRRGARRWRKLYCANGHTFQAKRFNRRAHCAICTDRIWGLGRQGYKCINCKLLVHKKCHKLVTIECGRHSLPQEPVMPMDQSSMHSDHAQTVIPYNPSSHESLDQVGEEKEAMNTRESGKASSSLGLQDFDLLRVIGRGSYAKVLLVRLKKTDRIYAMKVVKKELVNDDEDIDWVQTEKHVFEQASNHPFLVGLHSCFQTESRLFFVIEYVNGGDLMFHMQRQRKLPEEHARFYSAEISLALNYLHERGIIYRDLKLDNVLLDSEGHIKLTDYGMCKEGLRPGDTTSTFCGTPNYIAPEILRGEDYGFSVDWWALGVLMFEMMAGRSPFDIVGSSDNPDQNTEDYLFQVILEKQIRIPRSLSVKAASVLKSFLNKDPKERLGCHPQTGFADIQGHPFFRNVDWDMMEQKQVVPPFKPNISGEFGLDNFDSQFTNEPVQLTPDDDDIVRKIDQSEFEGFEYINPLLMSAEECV
Conditions: at 1 µM.

The target of assay [12] is T4, Protein kinase C iota type (Homo sapiens). The conditions noted are these: at 10 µM.
For assay [13], the target named is T5, Serine/threonine-protein kinase D2 (Homo sapiens) (UniProt Q9BZL6).
T5 sequence (whole entry): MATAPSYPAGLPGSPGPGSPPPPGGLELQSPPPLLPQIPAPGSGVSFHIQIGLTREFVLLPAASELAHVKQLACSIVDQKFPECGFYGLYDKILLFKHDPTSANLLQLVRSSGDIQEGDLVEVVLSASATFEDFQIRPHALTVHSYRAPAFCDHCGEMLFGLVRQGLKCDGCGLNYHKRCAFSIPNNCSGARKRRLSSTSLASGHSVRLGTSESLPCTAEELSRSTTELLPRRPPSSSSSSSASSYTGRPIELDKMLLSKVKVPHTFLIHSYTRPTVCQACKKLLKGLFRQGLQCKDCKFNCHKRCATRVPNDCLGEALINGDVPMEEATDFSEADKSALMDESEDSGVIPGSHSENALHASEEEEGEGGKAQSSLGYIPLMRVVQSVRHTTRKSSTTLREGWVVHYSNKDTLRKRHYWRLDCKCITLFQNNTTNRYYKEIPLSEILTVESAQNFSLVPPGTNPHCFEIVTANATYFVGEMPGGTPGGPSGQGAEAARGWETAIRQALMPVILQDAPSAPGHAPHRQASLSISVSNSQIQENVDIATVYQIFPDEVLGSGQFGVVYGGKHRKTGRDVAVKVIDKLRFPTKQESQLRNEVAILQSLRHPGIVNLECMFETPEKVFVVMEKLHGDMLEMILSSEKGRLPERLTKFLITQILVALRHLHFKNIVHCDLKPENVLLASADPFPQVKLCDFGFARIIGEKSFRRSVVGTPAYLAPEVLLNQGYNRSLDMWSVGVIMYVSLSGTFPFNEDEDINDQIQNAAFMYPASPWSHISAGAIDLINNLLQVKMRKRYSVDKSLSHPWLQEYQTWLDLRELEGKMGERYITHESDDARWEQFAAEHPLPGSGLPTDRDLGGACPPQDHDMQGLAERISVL
The conditions noted are these: at 1 µM.

The target in assay [14] is T5, Serine/threonine-protein kinase D2 (Homo sapiens). Conditions: at 10 µM.
Assay [15] concerns the target T6, cGMP-dependent protein kinase 1 (Homo sapiens) (UniProt Q13976).
T6 sequence (whole entry): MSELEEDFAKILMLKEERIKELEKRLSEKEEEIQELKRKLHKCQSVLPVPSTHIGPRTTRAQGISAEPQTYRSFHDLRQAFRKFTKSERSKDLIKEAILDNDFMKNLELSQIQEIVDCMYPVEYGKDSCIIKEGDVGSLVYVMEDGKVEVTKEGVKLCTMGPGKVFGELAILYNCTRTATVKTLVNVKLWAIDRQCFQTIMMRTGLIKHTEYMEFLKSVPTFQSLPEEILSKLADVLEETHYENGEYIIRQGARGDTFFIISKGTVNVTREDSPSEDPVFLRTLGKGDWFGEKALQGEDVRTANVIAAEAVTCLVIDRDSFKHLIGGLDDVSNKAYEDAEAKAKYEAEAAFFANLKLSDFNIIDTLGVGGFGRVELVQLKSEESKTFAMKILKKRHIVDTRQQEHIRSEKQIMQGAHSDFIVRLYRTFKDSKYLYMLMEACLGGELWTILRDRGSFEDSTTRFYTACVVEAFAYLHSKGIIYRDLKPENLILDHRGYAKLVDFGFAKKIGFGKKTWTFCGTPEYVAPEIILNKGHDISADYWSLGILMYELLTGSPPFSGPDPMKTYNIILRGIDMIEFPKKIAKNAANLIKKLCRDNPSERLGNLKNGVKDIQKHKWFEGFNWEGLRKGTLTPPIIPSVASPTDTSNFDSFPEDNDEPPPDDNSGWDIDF
Conditions: at 1 µM.

Assay [16] addresses T6, cGMP-dependent protein kinase 1 (Homo sapiens). The conditions noted are these: at 10 µM.
The target is the same in assay [17]. The conditions noted are these: at 1 µM. This is another data set of the same source.
The target is the same in assay [18]. The conditions noted are these: at 10 µM. This is another data set of the same source.
In assay [19] the target is Serine/threonine-protein kinase N2 (Homo sapiens) (UniProt Q16513). The conditions noted are these: at 1 µM.
Chain of Serine/threonine-protein kinase N2 (Homo sapiens) (Q16513 whole entry, looked up): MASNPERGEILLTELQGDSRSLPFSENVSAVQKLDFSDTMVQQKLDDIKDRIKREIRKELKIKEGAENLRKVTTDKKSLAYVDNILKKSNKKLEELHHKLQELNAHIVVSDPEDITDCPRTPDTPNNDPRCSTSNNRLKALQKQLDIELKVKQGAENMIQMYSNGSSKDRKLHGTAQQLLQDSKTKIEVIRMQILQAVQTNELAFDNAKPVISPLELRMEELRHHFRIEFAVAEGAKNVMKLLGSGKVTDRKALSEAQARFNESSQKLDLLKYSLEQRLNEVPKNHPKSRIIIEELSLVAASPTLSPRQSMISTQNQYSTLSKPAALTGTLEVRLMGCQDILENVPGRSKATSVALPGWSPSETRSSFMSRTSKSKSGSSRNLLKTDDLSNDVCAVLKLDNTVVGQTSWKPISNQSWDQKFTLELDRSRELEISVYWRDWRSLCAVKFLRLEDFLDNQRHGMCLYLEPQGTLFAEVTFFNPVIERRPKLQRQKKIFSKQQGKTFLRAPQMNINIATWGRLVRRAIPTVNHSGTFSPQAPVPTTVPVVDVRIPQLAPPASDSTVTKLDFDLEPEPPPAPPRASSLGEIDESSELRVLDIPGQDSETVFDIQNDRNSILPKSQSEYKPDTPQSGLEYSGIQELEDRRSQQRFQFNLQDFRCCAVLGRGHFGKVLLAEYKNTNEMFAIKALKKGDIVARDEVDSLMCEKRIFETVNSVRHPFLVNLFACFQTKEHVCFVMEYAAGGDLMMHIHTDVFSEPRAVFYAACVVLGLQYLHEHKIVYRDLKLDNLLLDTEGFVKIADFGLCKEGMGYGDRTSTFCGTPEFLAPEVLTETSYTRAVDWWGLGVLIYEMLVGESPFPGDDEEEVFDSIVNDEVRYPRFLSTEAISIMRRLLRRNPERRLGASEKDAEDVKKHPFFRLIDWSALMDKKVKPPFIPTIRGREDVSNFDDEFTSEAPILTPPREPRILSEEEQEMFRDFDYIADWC
For assay [20] the target is unchanged. The conditions noted are these: at 10 µM.

Chain of Insulin-like growth factor 1 receptor (Homo sapiens) (P08069 31-736 limits assumed): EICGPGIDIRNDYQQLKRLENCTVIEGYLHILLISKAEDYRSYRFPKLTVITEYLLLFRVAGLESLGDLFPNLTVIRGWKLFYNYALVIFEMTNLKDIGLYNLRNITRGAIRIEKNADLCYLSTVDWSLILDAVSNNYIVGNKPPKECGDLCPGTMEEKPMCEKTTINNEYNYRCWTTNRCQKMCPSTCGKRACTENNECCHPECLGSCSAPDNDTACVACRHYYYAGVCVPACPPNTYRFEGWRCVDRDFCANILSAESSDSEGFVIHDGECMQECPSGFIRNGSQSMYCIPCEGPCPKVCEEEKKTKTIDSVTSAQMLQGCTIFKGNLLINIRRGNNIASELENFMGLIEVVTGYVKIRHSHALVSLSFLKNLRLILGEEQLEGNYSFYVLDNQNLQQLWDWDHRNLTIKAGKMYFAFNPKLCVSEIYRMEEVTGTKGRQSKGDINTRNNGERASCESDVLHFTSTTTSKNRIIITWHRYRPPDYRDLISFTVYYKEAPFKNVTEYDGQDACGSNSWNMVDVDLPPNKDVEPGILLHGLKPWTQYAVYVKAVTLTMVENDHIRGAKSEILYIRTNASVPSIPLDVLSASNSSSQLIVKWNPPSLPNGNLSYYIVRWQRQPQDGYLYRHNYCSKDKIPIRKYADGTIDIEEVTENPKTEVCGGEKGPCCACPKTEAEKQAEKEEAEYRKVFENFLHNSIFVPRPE
Chain of Insulin-like growth factor 1 receptor (Homo sapiens) (P08069 741-1367 limits assumed): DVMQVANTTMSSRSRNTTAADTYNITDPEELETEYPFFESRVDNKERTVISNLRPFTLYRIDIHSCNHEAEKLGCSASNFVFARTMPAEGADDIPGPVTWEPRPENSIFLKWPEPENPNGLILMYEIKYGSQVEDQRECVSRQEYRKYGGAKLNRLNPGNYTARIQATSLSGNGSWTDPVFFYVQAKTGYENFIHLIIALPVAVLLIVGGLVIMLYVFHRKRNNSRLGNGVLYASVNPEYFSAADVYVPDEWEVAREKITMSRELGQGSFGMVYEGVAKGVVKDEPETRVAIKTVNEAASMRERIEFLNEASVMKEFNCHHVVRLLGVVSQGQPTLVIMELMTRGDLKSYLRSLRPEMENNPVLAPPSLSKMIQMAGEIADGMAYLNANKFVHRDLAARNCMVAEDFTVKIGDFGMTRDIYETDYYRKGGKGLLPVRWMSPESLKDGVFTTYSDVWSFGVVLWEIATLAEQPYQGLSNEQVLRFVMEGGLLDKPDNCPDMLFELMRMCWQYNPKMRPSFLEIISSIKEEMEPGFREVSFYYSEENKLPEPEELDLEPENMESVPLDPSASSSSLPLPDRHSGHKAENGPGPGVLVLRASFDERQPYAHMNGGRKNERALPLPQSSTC

In the case of `CC(C)[C@H](CO)Nc1nc(Nc2cccc(Cl)c2)c2ncn(C(C)C)c2n1`, the residual activity in assay [1] stood at 136%; in assay [2] it was 117%; in [3], 100%; in assay [4] it was 90%; in assay [5] it was 70%; in [6] it was 26%. Further, the residual activity in [7] came to 81%; in assay [8], 86%; in assay [9], 102%; in assay [10] it was 59%.

On to `O=C1Nc2ccc3ncsc3c2/C1=C/c1c[nH]cn1`, for which the residual activity in assay [1] stood at 68%; in assay [2], 53%; in assay [3], 23%; in [4], 5%; in [5], 49%; in assay [6], 10%. Besides, the residual activity in [11] is 85% (inactive); in assay [12], 73%; in [7], 5%; in [8], 4%; in assay [13] it was 30%; in assay [14], 3%. The residual activity in assay [15] worked out at 13%; in assay [16], 2%; in assay [17] it was 7%; in [18], 1%; in [9] it was 49%; in assay [10], 18%. For the same compound, the residual activity in assay [19] stood at 4%; in assay [20] it was 2%.

As for `N/C(=N\[N+](=O)[O-])N/N=C\c1ccc(-c2cccc([N+](=O)[O-])c2)o1`, the residual activity was determined as 76% in assay [1], 98% in assay [2], 84% in [3] and 83% in assay [4].

`CC(C)(C)c1cc(C=C(C#N)C#N)cc(Br)c1O`: the residual activity in [1] is 101%; in [2], 101%; in [5], 103%; in assay [6], 75%; in assay [11], 107% (inactive); in assay [7] it was 98%. Further, the residual activity in [8] was 117%; in [13], 100%; in [14] it was 105%; in assay [15], 107%; in [17], 66%; in assay [18], 60%. The residual activity in [9] stood at 107%; in assay [10], 65%; in assay [19] it was 104%; in assay [20] it was 117%.

With `C[S+]([O-])c1ccc(-c2nc(-c3ccc(F)cc3)c(-c3ccncc3)[nH]2)cc1` (stereo not given), the residual activity in [1] was 117%; in assay [2], 111%; in [3] it was 79%; in assay [4] it was 77%; in assay [5], 105%; in [6] it was 104%. Also, the residual activity in assay [11] is 105% (inactive); in assay [12], 101%; in assay [7], 123%; in assay [8] it was 66%; in assay [13], 105%; in assay [14], 90%. The residual activity in assay [15] worked out at 101%; in [16] it was 99%; in assay [17] it was 125%; in assay [18], 107%; in assay [9] it was 145%; in assay [10], 104%. The residual activity in [19] came to 103%; in assay [20] it was 107%.

For the origin of these results see ChEMBL document CHEMBL2218924, “A broad activity screen in support of a chemogenomic map for kinase signalling research and drug discovery” (Biochem J, 2013).
